Test results reported in PubChem BioAssay AID485344 (National Center for Advancing Translational Sciences (NCATS), 2010).
In all, about 340,000 compounds went through this assay and about 6,900 (2%) were called active. Cut-off read from the data, not from the text of the source: active = inhibition above about 30%; inactive = below that, where a call was filed. The full list was thinned out, with actives kept by preference.

molecular target: D(2) dopamine receptor (Homo sapiens) (UniProt P14416); assay: HTS Assay for Allosteric Antagonists of the Human D2 Dopamine Receptor: Primary Screen for Antagonists; settings: HEK293 TREx D2 cells, calcium flux, dopamine EC80; at 10 µM; active compounds read high; note: 0% is about no effect
Excerpt: NIH Chemical Genomics Center [NCGC] NIH Molecular Libraries Probe Centers Network [MLPCN] MLPCN Grant: NS064831-01 Assay Submitter (PI): David Sibley Dopamine receptors (DARs) are involved in the etiology and/or therapy of a number of neuropsychiatric and endocrine disorders. For instance, all receptor-based antiparkinsonian drugs work via stimulating the D2 DAR subtype whereas all FDA-approved antipsychotic agents are antagonists of this receptor. […] There are three different types of allosteric modulators that we are seeking, two of which will stimulate or augment receptor signaling, allosteric agonists and potentiators, while the third, allosteric antagonists, will attenuate receptor signaling. The present primary screening assay measures compound antagonism after an EC80 addition of dopamine by tracking calcium flux in a […], inducible Hek293 Trex D2 cell line.
Freshly passaged cells are plated in 1536 well black, clear bottom plates at a density of 4000 cells/well in 3 ul of complete media containing 1x tetracycline inducer. After an overnight incubation at 30 C in 5% CO2, cells are loaded with 2 ul of the no wash Calcium Assay Kit (ABD Bioquest) and incubated at room temperature for 30 to 90 minutes. Agonist read: A 10 cycle (1 second/cycle) baseline measurement is taken and then the FDSS online 1536 pintool delivers 23 nl of compound library (as well as dopamine controls) to the plate. The plate is measured for kinetically at 1 cycle/sec for 180 seconds. Following the 180 second read, 1 ul of an EC80 (negative modulation assay) is delivered by an onboard pipette head. Measurements are taken kinetically for an additional 180 seconds.

Sequence of D(2) dopamine receptor (Homo sapiens) (P14416 whole entry, looked up): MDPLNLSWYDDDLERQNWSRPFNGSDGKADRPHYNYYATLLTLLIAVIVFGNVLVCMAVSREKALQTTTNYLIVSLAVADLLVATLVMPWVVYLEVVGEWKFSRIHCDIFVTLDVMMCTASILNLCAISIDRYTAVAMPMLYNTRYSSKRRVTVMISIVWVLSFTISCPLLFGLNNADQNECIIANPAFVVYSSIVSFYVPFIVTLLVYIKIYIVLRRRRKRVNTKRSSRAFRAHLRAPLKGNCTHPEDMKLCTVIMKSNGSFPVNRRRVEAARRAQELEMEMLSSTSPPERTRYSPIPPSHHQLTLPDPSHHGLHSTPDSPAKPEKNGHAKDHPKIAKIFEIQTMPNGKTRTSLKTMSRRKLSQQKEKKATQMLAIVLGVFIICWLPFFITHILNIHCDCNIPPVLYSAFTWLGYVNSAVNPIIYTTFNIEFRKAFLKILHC

inhibition, inactive:
Cc1cc(Br)ccc1NC(=O)CN(C)C(=O)CN1C(=O)NC2(CCCC2)C1=O 7.4%
CC(C)(C)C(=O)CCN1C(=O)C2(OCCO2)c2ccccc21 -2.06%
CCCC(=O)OCC(=O)Nc1cc(Cl)ccc1[N+](=O)[O-] -3.56%
Cc1ccc(S(=O)(=O)N2CCCCC2)cc1NC(=O)[C@@H]1CCCN1C(=O)c1cccs1 -14.3%
O=C(Cn1[nH]c(=O)c2ccccc2c1=O)Nc1cccc(-c2nnc3n2CCCCC3)c1 -20.7%
O=C(NNC(=O)C1CCC1)c1ccccc1 -2.25%
CCCCC/C=C/C1=CC(=O)C[C@H](c2ccc(Cl)cc2)C1 3.21%
COc1cccc(CC2(CO)CCCN(Cc3nc(-c4cccs4)oc3C)C2)c1 (stereo unspecified) -28.2%
COc1ccccc1CNC(=O)c1ccc(CS(=O)(=O)c2ccccc2)o1 22.7%
CC(CCn1cccn1)NC(=O)CCc1nnc(CCc2ccccc2)o1 (stereo unspecified) 3.4%
CC(=O)Nc1ccc(N2C(=O)C3C4C=CC(CC4)C3C2=O)cc1 (stereo unspecified) 2.36%
COc1cccc(C(=O)NCCS(=O)(=O)NCC2CCCO2)c1 (stereo unspecified) 8.23%
NS(=O)(=O)c1ccc(CCNC(=O)COC(=O)COc2cccc(C(F)(F)F)c2)cc1 -7.34%
CC(OC(=O)c1cc2ccccc2o1)C(=O)Nc1ccc(N2CCOCC2)cc1 (stereo unspecified) 8.62%
CN(Cc1cccs1)C(=O)CN1C(=O)c2ccccc2S1(=O)=O -30.6%
CN(C(=O)CSc1nnc(C2CC2)n1C)C1CCCc2ccccc21 (stereo unspecified) -0.606%
Cc1ccc(CC(=O)Nc2ccc(S(=O)(=O)N3CCOCC3)cc2)cc1C 19%
CCC(C)N(C(=O)Cn1nc(C)c([N+](=O)[O-])c1C)C1CCS(=O)(=O)C1 (stereo unspecified) 15.9%
COc1ccc([C@@H]2[C@@H]3C(=O)N(C(C)(C)C)C(=O)[C@@H]3[C@]3(Cc4ccccc4)C(=O)N(c4cccc(Br)c4)C(=O)N23)cc1 -3.44%
CN(CC(=O)Nc1c(Cl)cccc1Cl)C(=O)CC1OC(=O)c2ccccc21 (stereo unspecified) 4.45%
CCN(CC(=O)Nc1cc(Cl)ccc1C)C(=O)Cn1c(=O)cnc2ccccc21 17.9%
CC(C)N(C(=O)CN1CCN(S(=O)(=O)c2ccc(Br)s2)CC1)C(C)C -1.58%
Cc1ccc(OCC(=O)N2CCN(S(=O)(=O)c3ccc(Cl)s3)CC2)cc1C -12%
COc1cc(C(c2c(NC(=O)c3ccco3)sc(C)c2C)N2CCOCC2)cc(OC)c1OC (stereo unspecified) -0.625%
CC(=O)NC1CC2CCCC(C1)N2CC(=O)Nc1ccccc1 (stereo unspecified) 14.7%
C/C(=N/NC(=O)CC(=O)N/N=C(\C)c1ccc([N+](=O)[O-])cc1)c1ccc([N+](=O)[O-])cc1 -6.92%
CCNC(=O)N1CCN(S(=O)(=O)c2ccc3c(c2)OCCCO3)CC1 11.7%
CC1CCC(NC(=O)CNC(=O)c2ccc3ccccc3c2)CC1 (stereo unspecified) -11%
Cc1c(NS(=O)(=O)c2cc(C(=O)NCCc3ccc(F)cc3)cc(Cl)c2Cl)c(=O)n(-c2ccccc2)n1C 0.733%
CN(C)S(=O)(=O)c1ccc(C(=O)NCC2(N3CCOCC3)CCCCC2)cc1 8.22%
COc1ccc(CN2CCN(C(=O)c3cc(C4CC4)nn3-c3ccccc3)CC2)cc1F -4.93%
COc1ccc(OC)c(CNC(=O)C2CCCN(c3nc4ccccc4o3)C2)c1 (stereo unspecified) -3%
CC[C@H](C)C(=O)N[C@H]1CCCN1C(=O)/C=C/c1ccccc1 3.07%
Cc1ccc(S(=O)(=O)N(C)CC(=O)OCC(=O)Nc2ccccc2)cc1 -5.35%
Cc1ccc2[nH]c(=O)c(CN3CCCCC3)c(-c3ccccc3)c2c1 -4.98%
CCN(CC)S(=O)(=O)c1ccc(N2CCOCC2)c(NC(=O)c2ccc(=O)n(C)n2)c1 -40.6%
O=S(=O)(Nc1cc(Cl)ccc1N1CCOCC1)c1ccccc1Cl -22.2%
S=C(NCCCc1ccccc1)Nc1ccc(Br)cc1 3.8%
Cc1ccc(S(=O)(=O)N2[C@@H](c3ccccc3F)C(C(=O)O)=CC[C@H]2c2ccc(Cl)cc2)cc1 16%
O=C(NCC1COc2ccccc2O1)C1(c2ccccc2)CCCC1 (stereo unspecified) 2.24%
COc1cccc2[nH]c(C(=O)NCCc3ccccc3)cc12 -14.1%
Cc1c(C(C)CCCO)oc(=O)c2c1Oc1c(C)c(C(C)C[C@@H](C)O)oc(=O)c1C2 (stereo partly specified) 17%
COc1cccc(-c2nn(C)c3sc(C(=O)N4CCN(c5ccccc5)CC4)cc23)c1 -14.9%
COC(=O)Cc1[nH]n(-c2nc3ccccc3s2)c(=O)c1C(C)=Nc1ccc(OC)cc1 12.5%
O=C(NCCN1CCN(Cc2ccccc2)CC1)c1cc2c(=O)[nH]c3ccccc3c2s1 -24.6%
CCOc1cc(/C=C/C(=O)OCC(=O)NCCN2C(=O)CSC2=O)ccc1OCC(C)C 2.85%
O=C(CSc1ccccc1)Nc1cccc(S(=O)(=O)N2CCOCC2)c1 12.8%
O=C(CN1C(=O)COc2ccccc21)NCCN1CCc2ccccc2C1 9.13%
CC1CCN(c2nc3c(c(=O)[nH]c(=O)n3C)n2CCCc2ccccc2)CC1 -0.868%
CC(OC(=O)CN1C(=O)c2ccccc2C1=O)C(=O)c1ccccc1 (stereo unspecified) 10.6%
COc1ccc(CNC(=O)c2ccc(NS(=O)(=O)c3ccc4[nH]c(=O)[nH]c4c3)cc2)cc1OC -22.9%
Cc1n[nH]c(=O)c2c(NC(=O)CSc3ccccc3F)oc(C)c12 0.909%
O=C1COc2ccc(C(=O)CSc3ccc(Br)cc3)cc2N1 11.8%
O=[N+]([O-])c1ccc(O)c(/C=N/Nc2ccccc2[N+](=O)[O-])c1 20.9%
CCOC(=O)c1sc2nc(CSc3ccccc3)[nH]c(=O)c2c1C 20.4%
COc1ccc(C(CNC(=O)c2cccc(S(=O)(=O)Nc3ccccc3Cl)c2)N2CCOCC2)cc1 (stereo unspecified) -9.15%
CCCCSc1nc2ccccc2[nH]1 22.4%
CCCC[C@H]1COCCS(=O)(=O)N1Cc1cccc(Cl)c1 0.354%
S=C(NN=C1CCN(Cc2ccccc2)CC1)NC1CCCCC1 5.59%
Cc1ccc(S(=O)(=O)Nc2nc(CN3CCOCC3)nc3sc(C)c(C)c23)cc1 -2.97%
O=C(Nc1ccccc1)N1CCN(Cc2ccccc2)CC1 13.1%
CCOc1ccc(C(=O)CCC(=O)Nc2ccncc2)cc1 -7.41%
Cn1nc(C(=O)OCC(=O)N(Cc2ccccc2)C(C)(C)C)c2ccccc2c1=O -16.5%
CN(C)C(=O)c1nc2ccc(Cl)cn2c1CN1CCN(c2ncccn2)CC1 -10.8%
COc1ccc(C)cc1NC(=O)c1cc(-c2ccccc2)nc2c1cnn2C(C)C 5.18%
CCOC(=O)C1CCN(C(=O)c2cccc(S(=O)(=O)N(CC)c3ccccc3)c2)CC1 14.5%
CCC(C)(C)NC(=O)CN(C(=O)C(=O)Nc1ccc2c(c1)OCCO2)C(C)(C)CC -4.87%
CCC1(CC)NC(=O)N(CC(=O)OCC(=O)c2cc(C)c(C)cc2C)C1=O -22.9%
CC(C)(c1ccccc1)c1ccc(OCCN2CCCC2)cc1 0.0464%
Cc1ccc2cc(CCNC(=O)c3ccc4c(c3)OCO4)c(=O)[nH]c2c1 -22%
Cc1ccc(S(=O)(=O)N2CCN(c3ccccc3)CC2)cc1C 26.6%
Clc1ccc(CN2CCCCCC2)cc1Cl 26.4%
O=C(C1CCN(Cc2ccc(Cl)cc2)CC1)N1CCN(Cc2ccc3c(c2)OCO3)CC1 -7.43%

inhibition, active:
CCN(CC(=O)NCc1ccc(Cl)cc1)C(=O)c1c(C)noc1C 30.3%
Nn1c(SCC(=O)NC(=O)NC2CCCC2)nnc1-c1ccccc1F 88.5%
COc1c(O)cc2oc(-c3ccc(O)c(O)c3)cc(=O)c2c1O 36.2%
O=C(NC1CCCC1)c1cc(-c2ccccc2)on1 37.6%
COC(=O)c1ccc(CN(c2ccccc2OC)S(=O)(=O)c2cccs2)o1 36%
O=C(Nc1cccc(-c2cscn2)c1)C1CCN(Cc2ccsc2)CC1 48.1%
O=C(Nc1ccccc1)c1nnsc1S(=O)(=O)c1ccc(Cl)cc1 35.7%
CC1CCCN(CCOCCOc2ccccc2-c2ccccc2)C1 (stereo unspecified) 80.4%
COc1ccc(NC(=O)NC2CC3CCCC(C2)N3Cc2ccccc2)cc1 (stereo unspecified) 46%
O=C(NCCCN1CCN(c2ccc(F)cc2)CC1)Nc1ccc([N+](=O)[O-])cc1 45.2%
Cc1cccc(NC(=O)C2CCCN(C(=O)Nc3ccc(F)cc3)C2)c1C (stereo unspecified) 36%
CC(C)(C)Nc1c(N)c(=O)oc2ccccc12 33.7%
COc1ccc(NC(=O)CN(C)C(=O)c2cc(C3CC3)nn2-c2ccccc2)cc1 39.5%
CCN(CCCCOC(=O)c1ccc(OC)c(OC)c1)C(C)Cc1ccc(OC)cc1 (stereo unspecified) 43.6%
Cc1ccc(CN2CCN(c3ncccn3)CC2)c(C)c1 80%
O=C(COC(=O)c1ccccc1Cl)NC1CCCCCCC1 40.2%
CCn1c(=O)cc(OCC(=O)NCCCN2CCN(c3cccc(Cl)c3)CC2)c2ccccc21 78.9%
COc1ccc(C(=O)Nc2cc(C)ccc2NC(=O)COc2ccccc2)cc1 44.4%
